CYP2C9 inhib: human CYP2C9 inhibition; 96,000 tested, 20% active; P11712; CYP2C9 Supersomes, luciferin-H conversion, luminescence; AID 777; inhibition, % at 5 µM;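 active means blocking of liver enzyme CYP2C9 beyond about 50% at 5 µM, limit read from the data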
CYP2C19 inh: human CYP2C19 inhibition | P33261 | CYP2C19 Supersomes, luciferin-H EGE luminescence, 30 min | inhibition, % at 5 µM | 96,000 tested, 21% active | AID 778;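 active means CYP2C19 inhibition above a set limit at 5 µM in the primary screen, cut at about 50% in these data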;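 further: plate controls were negative control wells for no effect and 2.5 mM tranylcypromine positive control for full effect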
Target sequence (P33261 whole entry, looked up): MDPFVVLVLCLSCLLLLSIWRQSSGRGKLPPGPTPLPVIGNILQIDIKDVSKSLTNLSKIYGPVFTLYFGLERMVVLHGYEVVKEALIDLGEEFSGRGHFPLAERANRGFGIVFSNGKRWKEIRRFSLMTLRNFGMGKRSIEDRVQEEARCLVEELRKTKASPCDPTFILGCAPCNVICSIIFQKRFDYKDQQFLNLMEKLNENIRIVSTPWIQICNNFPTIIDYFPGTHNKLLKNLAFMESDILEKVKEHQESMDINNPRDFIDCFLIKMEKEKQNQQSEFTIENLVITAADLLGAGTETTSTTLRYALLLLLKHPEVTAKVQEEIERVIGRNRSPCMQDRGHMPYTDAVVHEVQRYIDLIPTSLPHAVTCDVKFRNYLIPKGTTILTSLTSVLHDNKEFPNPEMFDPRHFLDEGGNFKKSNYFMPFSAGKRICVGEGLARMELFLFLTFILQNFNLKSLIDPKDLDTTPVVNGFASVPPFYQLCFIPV
PostGolgi ctrl: yeast control strain growth, post-Golgi counter-screen; inhibition, % at 10 µM; efflux-deficient yeast background strain, growth absorbance A615, 16 h; 98,000 tested, 5% active
CYP2C19 activ: activators of human cytochrome P450 2C19; P33261; recombinant CYP2C19, luciferin-H EGE luminescence; active compounds read high; 0 = fully inhibited enzyme, 1 = untreated enzyme; AID 1025; activation factor at 5 µM; 96,000 tested, under 10 active;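 active means activation factor of at least 2 at 5 µM in the primary screen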;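 further: 0 = wells with 2.5 mM tranylcypromine and 1 = vehicle-only wells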
CYP2C9 activ: CYP2C9 (human) activation; P11712; recombinant CYP2C9, luciferin-H conversion, luminescence; active compounds read high; factor 1 = untreated enzyme, 0 = blocked; activation factor at 5 µM; 96,000 tested, 1.4% active; AID 1024;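 active means activation factor of 2 or more for CYP2C9 at a 5 µM dose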;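 further: 0 = sulfaphenazole-blocked wells and 1 = vehicle-only wells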
PostGolgi yeast: growth inhibition of a yeast mutant, post-Golgi transport screen. post-Golgi transport phenotypic cell assay. 98,000 tested, 0.9% active. inhibition, % at 10 µM. AID 739;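 further: yeast cells grown in 1536-well plates; yeast grown about 18 h at 30C before absorbance read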
Numbers without * were called inactive; nt = no result given. Hits are enriched below; roughly 32% of the tested compounds scored in any of these assays. Unless noted, no stated cut-off is given here; in the data, active means inhibition above about 30%; inactive means the rest.

SMILES	CYP2C9 inhib	CYP2C19 inh	PostGolgi ctrl	CYP2C19 activ	CYP2C9 activ	PostGolgi yeast
COc1ccccc1NC(=O)N1CCN(c2ncccn2)CC1	-141	42	5	0.6	2.4*	5
Cc1ccc(NC(=O)c2oc3ccccc3c2NC(=O)c2ccc3c(c2)OCO3)cc1	51*	-12	14	1.1	0.5	5
COc1ccc(OC)c(N2C(=O)C(Cl)=C(N3CCOCC3)C2=O)c1	22	60*	-3	0.4	0.8	5
CC1=C(C)CS(=O)N(S(=O)(=O)c2ccccc2)C1 (stereo not drawn)	22	15	4	0.8	0.8	-4
COc1ccc(-c2noc(CCN3C(=O)c4ccccc4C3=O)n2)cc1OC	12	22	-1	0.8	0.9	14
CCOC(=O)C1=C(CN2CCC(C)CC2)NC(=O)NC1c1ccc(Cl)cc1 (stereo not drawn)	89*	78*	6	0.2	0.1	3
COc1ccc(NS(=O)(=O)c2ccc3c(c2)Cc2ccccc2-3)cn1	88*	43	65*	0.6	0.1	-2
O=C(CSc1nnc(-c2cccs2)n1-c1ccccc1)N1CCOCC1	-2	-6	2	1.1	1	-6
CCOc1cc2[nH]c(=S)n(CCCCC(=O)NCc3ccco3)c(=O)c2cc1OCC	72*	-1	0	1	0.3	4
CCOc1cccc(C(=O)NC2CCCCC2)c1	-30	68*	3	0.3	1.3	6
CCN1C(=C2C(=O)c3ccccc3C2=O)C=Cc2ccccc21	8	6	8	0.9	0.9	0
COc1cccc(CNn2c(-c3cccc(C)c3)nc3ccccc3c2=O)c1	98*	98*	36*	0	0	4
CCn1c(SCc2nc3ccccc3[nH]2)nnc1-c1ccc(OC)cc1	27	82*	1	0.2	0.7	2
COc1cc(/C=C(/C#N)c2ccc(F)cc2)ccc1OCc1ccc(C(=O)O)o1	34	5	7	0.9	0.7	0
CNC(=S)Nc1cc(OC)ccc1OC	-1	3	3	1	1	2
CC(C)C(=O)N(Cc1cc2ccccc2[nH]c1=O)C(C)(C)C	15	20	0	0.8	0.8	9
COc1nc(Nc2ccc(C(C)=O)cc2)nc(OC)n1	51*	51*	-1	0.5	0.5	-2
C=CCn1c(Cc2cccs2)nnc1SCC(=O)Nc1ccc(OC)c(OC)c1	9	16	-1	0.8	0.9	-9
CCOc1cccc(NCc2cc3c(C(C)(C)C)nn(-c4ccccc4)c3[nH]c2=O)c1	75*	23	10	0.8	0.3	11
CSc1nnnn1-c1ccc(C(=O)OCC(=O)N2CCOCC2)cc1	-18	-11	2	1.1	1.2	1
COc1ccc(-c2nnn(CC#N)n2)cc1OC	62*	84*	0	0.2	0.4	-4
Cc1ccc(C2(C)NC(=O)N(CC(=O)Nc3ccc4c(c3)OCO4)C2=O)cc1 (stereo not drawn)	82*	36	5	0.6	0.2	5
COc1ccccc1CNn1c(-c2cccc(C)c2)nc2ccccc2c1=O	86*	97*	28	0	0.1	0
C=CCc1cccc(Cl)c1OCCON1C(=O)CCC1=O	21	55*	8	0.4	0.8	0
COc1ccccc1NS(=O)(=O)c1ccc(Cl)cc1	30	99*	nt	0	0.7	nt
COc1ccc2c(c1)C(C)=CC(C)(C)N2C(=O)C(C)N1C(=O)c2ccccc2C1=O (stereo not drawn)	nt	nt	14	nt	nt	9
COc1ccc(N(CC(O)CN2C(=O)NC(C)(C)C2=O)S(=O)(=O)c2ccccc2)cc1 (stereo not drawn)	26	49	-2	0.5	0.7	-7
CCOc1ccc2cc(S(=O)(=O)N3CCOCC3)ccc2c1	24	1	2	1	0.8	-4
COc1ccc(NC(=O)C(c2ccc(OC)cc2)N(C)C(=O)CNC(C)=O)cc1 (stereo not drawn)	-16	-17	15	1.2	1.2	-7
